The antibiotic and cytotoxicity screens of Wong et al. (2023)
Out of some 39,000 compounds screened, about 3,300 (8.5%) were called active. The sample as a whole holds a higher share of actives than the screen did.

Each compound was assayed on HepG2 (assay: cytotoxicity call (relative viability < 0.9)). Details: 10 µM.

Row | SMILES | cytotoxicity call
1 | COc1ccc(CN(C)C[C@H]2OCCCC[C@H](C)Oc3ccc(NC(=O)NC(C)C)cc3C(=O)N([C@@H](C)CO)C[C@@H]2C)cc1 | inactive
2 | CC(C)c1c(O)ccc2c1CCC1C(C)(C)CCCC21C (stereo not given) | inactive
3 | Cc1ccc(S(=O)(=O)Nc2ccc3c(c2)C(=O)N([C@@H](C)CO)C[C@H](C)[C@@H](CN(C)C(=O)Nc2ccc4c(c2)OCO4)OCCCC[C@@H](C)O3)cc1 | inactive
4 | C[C@H](CO)N1C[C@H](C)[C@@H](CN(C)C(=O)Nc2cccc3ccccc23)OCCCC[C@H](C)Oc2ccc(NS(=O)(=O)c3cn(C)cn3)cc2C1=O | inactive
5 | CC(C)CNC(=O)C(=O)NCc1ccccn1 | inactive
6 | C[C@@H]1CN([C@@H](C)CO)C(=O)c2cc(NC(=O)Cc3cn(C)c4ccccc34)ccc2O[C@@H]1CN(C)S(C)(=O)=O | inactive
7 | COc1cccc(S(=O)(=O)Nc2ccc3c(c2)C(=O)N(C)C[C@H](OC)[C@@H](C)CN(C(=O)Cc2cccnc2)[C@@H](C)CO3)c1 | inactive
8 | C[C@H](CO)N1C[C@H](C)[C@@H](CN(C)Cc2ccc(Oc3ccccc3)cc2)Oc2ccc(NC(=O)Nc3ccccc3)cc2C1=O | active
9 | Cc1noc(C)c1NC(=O)N(C)C[C@H]1OCCCC[C@H](C)Oc2ccc(NC(=O)C3CCCCC3)cc2C(=O)N([C@@H](C)CO)C[C@@H]1C | inactive
10 | C[C@@H]1CN([C@@H](C)CO)C(=O)c2cc(NC(=O)Nc3cccc4ccccc34)ccc2O[C@@H](C)CCCCO[C@@H]1CN(C)CC1CCCCC1 | active
11 | NCC[C@H]1CC[C@@H](NC(=O)Cc2ccncc2)[C@@H](CO)O1 | inactive
12 | C=CCC[C@H](Cc1ccc(F)cc1)C(=O)OC[C@@H](Cc1c[nH]c2ccccc12)NC(=O)[C@@H](CC=C)CC(=O)N(CCO)Cc1ccccc1 | active
13 | C[C@H]1CN([C@@H](C)CO)C(=O)c2cc(NC(=O)Nc3ccccc3)ccc2O[C@H]1CN(C)Cc1ccc(Oc2ccccc2)cc1 | inactive
14 | C[C@@H]1CCCCO[C@H](CN(C)Cc2ccc(C(=O)O)cc2)[C@@H](C)CN([C@@H](C)CO)C(=O)c2cc(NC(=O)c3ccccc3)ccc2O1 | inactive
15 | O=C(O)c1ccc2[nH]cnc2n1 | inactive
16 | Cc1noc(C)c1NC(=O)Nc1ccc2c(c1)C(=O)N([C@H](C)CO)C[C@@H](C)[C@H](CN(C)Cc1ccc(Oc3ccccc3)cc1)O2 | inactive
17 | C=CCOC(=O)[C@H]1[C@@H]2C(=O)O[C@@H](c3ccccc3)[C@@H](c3ccccc3)N2[C@@H](c2ccc(OCCOC(=O)[C@H]3C[C@H]4C(=O)N[C@@H](CCCCNC(C)=O)C(=O)N4[C@H]3c3cccc(OCCO)c3)cc2)[C@]12C(=O)Nc1ccc(I)cc12 | inactive
18 | C[C@H]1CN([C@@H](C)CO)C(=O)CCCn2nncc2CO[C@@H]1CN(C)C(=O)CCCN(C)C | inactive
19 | Cc1ccc(S(=O)(=O)N(C)C[C@H]2OCCCC[C@@H](C)Oc3ccc(NS(=O)(=O)c4ccc(Cl)cc4)cc3C(=O)N([C@H](C)CO)C[C@H]2C)cc1 | inactive
20 | C[C@H](CO)N1C[C@H](C)[C@H](CN(C)C(=O)Nc2ccccc2)Oc2ccc(NS(C)(=O)=O)cc2CC1=O | inactive
21 | Cc1noc(C)c1NC(=O)N(C)C[C@H]1Oc2ccc(NS(=O)(=O)c3ccccc3)cc2C(=O)N([C@H](C)CO)C[C@H]1C | inactive
22 | COc1ccc(S(=O)(=O)N(C)C[C@@H]2Oc3ccc(NS(=O)(=O)c4ccccc4)cc3C(=O)N([C@H](C)CO)C[C@H]2C)cc1 | inactive
23 | C[C@H](CO)N1C[C@H](C)[C@H](CN(C)S(C)(=O)=O)Oc2ccc(NS(=O)(=O)c3ccc(Cl)cc3)cc2C1=O | inactive
24 | C[C@@H]1CN([C@@H](C)CO)C(=O)Cc2cc(NC(=O)Nc3ccccc3)ccc2O[C@@H]1CN(C)Cc1ccc(C(=O)Nc2ccccc2N)cc1 | inactive
25 | C[C@@H]1CN([C@H](C)CO)C(=O)c2cccc(NC(=O)C3CC3)c2O[C@@H]1CN(C)C(=O)Nc1ccc2c(c1)OCO2 | inactive
26 | CNC[C@H]1OCCCC[C@H](C)Oc2ccc(NC(=O)Nc3ccc(C(F)(F)F)cc3)cc2C(=O)N([C@H](C)CO)C[C@@H]1C | inactive
27 | CN(C)c1cc(NC(=O)CNC(C)(C)C)c(O)c2c1C[C@H]1C[C@H]3[C@H](N(C)C)C(=O)C(C(N)=O)=C(O)[C@@]3(O)C(=O)[C@H]1C2=O | inactive

Row | SMILES | cytotoxicity call
28 | C[C@H](CO)N1C[C@H](C)[C@@H](CN(C)Cc2ccc(Oc3ccccc3)cc2)Oc2ccc(NC(=O)Nc3ccc(F)cc3)cc2CC1=O | active
29 | O=C(C[C@@H]1C[C@@H]2c3cc(NC(=O)c4ccc5c(c4)OCO5)ccc3O[C@@H]2[C@H](CO)O1)NCC(F)(F)F | inactive
30 | O=C(CN1CCOCC1)NCC[C@H]1CC[C@H](NC(=O)c2ccc3c(c2)OCO3)[C@H](CO)O1 | inactive
31 | C[C@H](CO)N1C[C@H](C)[C@@H](CN(C)Cc2ccc3c(c2)OCO3)OCCCC[C@H](C)Oc2ccc(NC(=O)Nc3ccc4c(c3)OCO4)cc2C1=O | inactive
32 | C[C@H](CO)N1C[C@H](C)[C@@H](CN(C)S(=O)(=O)c2ccccc2)OCCCC[C@H](C)Oc2ccc(NC(=O)NC3CCCCC3)cc2C1=O | inactive
33 | C[C@@H]1CN([C@H](C)CO)C(=O)c2cc(NC(=O)CCC(F)(F)F)ccc2O[C@@H](C)CCCCO[C@H]1CN(C)Cc1ccc(Cl)c(Cl)c1 | active
34 | COc1ccc(S(=O)(=O)Nc2ccc3c(c2)C(=O)N([C@@H](C)CO)C[C@H](C)[C@H](CN(C)Cc2ccc(-c4ccccc4)cc2)O3)cc1 | inactive
35 | C[C@@H]1CN([C@@H](C)CO)C(=O)c2cc(C#CCN(C)C)cnc2O[C@@H]1CN(C)C(=O)CN1CCOCC1 | inactive
36 | C[C@H](CO)N1C[C@H](C)[C@H](CN(C)C(=O)C2CCCCC2)OCCCC[C@H](C)Oc2ccc(NS(=O)(=O)c3cccs3)cc2C1=O | inactive
37 | CCCNC(=O)N1C[C@]2(CN(C2)S(=O)(=O)c2ccccc2)c2c(n(c3cc(ccc23)OC)C)[C@@H]1CO | inactive
38 | C[C@@H]1CCCCO[C@H](CN(C)Cc2ccc(Cl)c(Cl)c2)[C@H](C)CN([C@H](C)CO)C(=O)c2cc(NS(=O)(=O)c3cccs3)ccc2O1 | inactive
39 | C[C@@H]1CCCCO[C@@H](CN(C)C(=O)NC2CCCCC2)[C@H](C)CN([C@H](C)CO)C(=O)c2cc(NS(=O)(=O)c3ccc(F)cc3)ccc2O1 | inactive
40 | C[C@@H]1CN([C@@H](C)CO)C(=O)c2cc(NS(=O)(=O)c3ccc(Cl)cc3)ccc2O[C@@H](C)CCCCO[C@H]1CN(C)CC1CCCCC1 | inactive
41 | Cc1noc(C)c1S(=O)(=O)Nc1ccc2c(c1)C(=O)N([C@H](C)CO)C[C@@H](C)[C@H](CN(C)Cc1ccccc1)OCCCC[C@H](C)O2 | inactive
42 | C[C@H](CO)N1C[C@H](C)[C@@H](CN(C)C(=O)Nc2ccc(F)cc2)OCCCC[C@H](C)Oc2ccc(NC(=O)CCC(F)(F)F)cc2C1=O | inactive
43 | C[C@H]1CCCCO[C@H](CN(C)Cc2ccccc2)[C@@H](C)CN([C@@H](C)CO)C(=O)c2cc(NC(=O)Nc3cccc4ccccc34)ccc2O1 | active
44 | C[C@@H]1CN([C@H](C)CO)C(=O)c2cc(NC(=O)Nc3ccccc3)ccc2O[C@@H]1CN(C)Cc1ccc(Cl)c(Cl)c1 | inactive
45 | C[C@@H]1CN([C@@H](C)CO)C(=O)c2cc(NC(=O)Cc3ccccc3)ccc2O[C@@H]1CN(C)Cc1ccc(Oc2ccccc2)cc1 | active
46 | CCCN(C)C[C@H]1OCCCC[C@H](C)Oc2ccc(NS(=O)(=O)c3ccc(Cl)cc3)cc2C(=O)N([C@@H](C)CO)C[C@H]1C | inactive
47 | C[C@H]1CN([C@@H](C)CO)C(=O)c2cc(NC(=O)Cc3ccccc3)ccc2O[C@H]1CN(C)S(=O)(=O)c1cn(C)cn1 | inactive
48 | Cc1ccc(S(=O)(=O)Nc2ccc3c(c2)C(=O)N([C@@H](C)CO)C[C@@H](C)[C@H](CN(C)Cc2ccc(C(F)(F)F)cc2)OCCCC[C@@H](C)O3)cc1 | active
49 | C[C@H]1CCCCO[C@H](CN(C)Cc2ccc(Cl)c(Cl)c2)[C@@H](C)CN([C@@H](C)CO)C(=O)c2cc(NC(=O)Cc3ccccc3)ccc2O1 | active
50 | COc1ccc(C#Cc2ccc3c(c2)[C@]2(C(=O)N3)[C@H](C(=O)N3CCN(c4ncccn4)CC3)[C@H]3C(=O)O[C@H](c4ccccc4)[C@H](c4ccccc4)N3[C@@H]2c2ccc(OCCO)cc2)cc1 | inactive
51 | COc1ccc(NC(=O)Nc2ccc3c(c2)C(=O)N([C@H](C)CO)C[C@H](C)[C@H](CN(C)Cc2ccc(C(F)(F)F)cc2)O3)cc1 | inactive
52 | Cc1noc(C)c1NC(=O)Nc1ccc2c(c1)CC(=O)N([C@@H](C)CO)C[C@@H](C)[C@H](CN(C)S(=O)(=O)c1cn(C)cn1)O2 | inactive
53 | COc1ccc(OCc2c(-c3ccccc3)nnn2CC(=O)NS(=O)(=O)c2cccc(C#N)c2)cc1 | inactive
54 | COc1ccccc1CNC(=O)C[C@H]1C[C@H]2c3cc(NC(=O)C4CCOCC4)ccc3O[C@H]2[C@H](CO)O1 | inactive
